Bioassay records: PubChem BioAssay, Broad Institute
NSD2 inh: inhibitors of human NSD2 methyltransferase; AID 624260; O96028; inhibition, % at 12.5 µM; NSD2-SET H3K36me1 DELFIA fluorescence, biochemical; 44,000 tested, 0.07% active; in the data active = inhibition above about 54%, passing the limit was not always enough;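 also: inhibitors reduce the monomethyl H3K36 fluorescence signal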
Target sequence (O96028 whole entry, looked up): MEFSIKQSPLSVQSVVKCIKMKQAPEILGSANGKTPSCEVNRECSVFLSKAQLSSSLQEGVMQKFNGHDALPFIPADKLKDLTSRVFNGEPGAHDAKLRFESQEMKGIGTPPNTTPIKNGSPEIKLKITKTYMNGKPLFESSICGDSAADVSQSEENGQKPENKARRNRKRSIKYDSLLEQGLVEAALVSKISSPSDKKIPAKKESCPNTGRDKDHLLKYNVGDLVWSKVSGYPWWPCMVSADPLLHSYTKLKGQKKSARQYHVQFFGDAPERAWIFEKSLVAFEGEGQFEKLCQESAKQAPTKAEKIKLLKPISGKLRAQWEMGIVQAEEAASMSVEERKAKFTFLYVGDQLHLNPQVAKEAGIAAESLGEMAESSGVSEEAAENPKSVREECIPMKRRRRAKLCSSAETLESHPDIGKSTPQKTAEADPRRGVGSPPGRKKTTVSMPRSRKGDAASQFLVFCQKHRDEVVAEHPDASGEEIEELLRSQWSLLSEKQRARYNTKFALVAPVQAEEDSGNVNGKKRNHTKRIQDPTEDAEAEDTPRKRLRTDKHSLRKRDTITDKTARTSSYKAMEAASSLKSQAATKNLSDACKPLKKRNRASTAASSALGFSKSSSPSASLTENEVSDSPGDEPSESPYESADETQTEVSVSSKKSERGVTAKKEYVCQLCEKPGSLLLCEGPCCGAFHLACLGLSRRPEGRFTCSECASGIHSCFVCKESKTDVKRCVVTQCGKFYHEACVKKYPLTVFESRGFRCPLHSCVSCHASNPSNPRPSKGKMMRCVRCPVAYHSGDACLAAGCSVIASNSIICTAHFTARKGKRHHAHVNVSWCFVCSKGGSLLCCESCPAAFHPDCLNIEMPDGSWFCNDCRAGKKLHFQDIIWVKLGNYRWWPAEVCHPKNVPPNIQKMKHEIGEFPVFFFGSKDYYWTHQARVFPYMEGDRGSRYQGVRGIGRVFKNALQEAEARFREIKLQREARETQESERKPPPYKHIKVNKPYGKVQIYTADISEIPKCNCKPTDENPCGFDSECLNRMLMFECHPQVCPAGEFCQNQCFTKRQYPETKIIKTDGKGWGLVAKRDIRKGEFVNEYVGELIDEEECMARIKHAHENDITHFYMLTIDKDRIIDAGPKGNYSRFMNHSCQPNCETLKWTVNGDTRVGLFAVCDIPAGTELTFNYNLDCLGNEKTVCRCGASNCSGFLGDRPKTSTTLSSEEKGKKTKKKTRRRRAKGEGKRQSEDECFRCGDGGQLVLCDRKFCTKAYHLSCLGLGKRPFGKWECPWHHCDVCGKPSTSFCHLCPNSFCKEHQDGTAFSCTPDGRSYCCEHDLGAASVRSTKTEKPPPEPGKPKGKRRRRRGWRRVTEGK
The depositor's hits bear a star. This excerpt belongs to a sample that is enriched for hits.

SMILES | NSD2 inh
O=C(NO)c1ccc(C(=O)N/N=C/c2ccc(O)c(O)c2O)cc1 | 61*
C=CCOc1ccccc1/C=N/NC(=O)CCCCC(=O)NO | 0
CC(=O)NCCCN(CCCCN(CCCNC(=O)/C=C/c1ccc(O)cc1)C(C)=O)C(=O)/C=C/c1ccc(O)cc1 | 5
COc1cc(C[C@H]2CO[C@H](c3ccc(O[C@@H]4O[C@H](CO)[C@@H](O)[C@H](O)[C@H]4O)c(OC)c3)[C@H]2CO)ccc1O | 54
CCCNC(=O)CSc1nc2nc(C)c(Cc3cccc(C)c3)c(C)n2n1 | -3
O=C(N/N=C/c1cc(Br)c(O)c(Br)c1)c1ccccc1O | 1
O=c1c(O[C@@H]2OC[C@H](O)[C@H](O)[C@H]2O)c(-c2ccc(O)c(O)c2)oc2cc(O)cc(O)c12 | 30
O=C(NO)c1ccc(C(=O)N/N=C/c2ccc3ccccc3c2)cc1 | 62*
O=c1c(O[C@@H]2O[C@H](CO)[C@@H](O)[C@H](O)[C@H]2O)c(-c2ccc(O)cc2)oc2cc(O)cc(O)c12 | -8
O=C(NC(Cc1ccccc1)C(=O)OCc1cnc(-c2ccccc2)o1)c1ccccc1 (centres undefined) | 5
O=C(NO)c1ccc(C(=O)N/N=C/c2cccc(Oc3ccccc3)c2)cc1 | 1
O=CNCCc1c[nH]c2ccccc12 | 4
O=C(N/N=C/c1cc(Br)cc(Br)c1O)c1ccccn1 | -7
CCc1c(C)c(C#N)c2[nH]c3ccccc3n2c1=O | 0
O=C(CCCCCCC(=O)Nc1ccccc1O)N/N=C/c1ccc2ccccc2c1O | 3
COc1cc(C[C@@H]2CO[C@@H](c3ccc(O)c(OC)c3)[C@@H]2CO)ccc1O | 68*
CC(=O)c1c(O)cc(O[C@@H]2O[C@H](CO)[C@@H](O)[C@H](O)[C@H]2O)cc1O | 35
COC(=O)c1ccc(/C=N/NC(=O)c2ccccc2O)cc1 | 1
C[C@@H]1O[C@@H](Oc2ccc(C3Oc4cc(O)cc(O)c4C(=O)C3O)cc2O)[C@H](O)[C@H](O)[C@H]1O (some centres undefined) | 33
O=C(CCCCCC(=O)N/N=C/c1ccc(Br)o1)NO | -4
COc1ccc(C2OCC3C(c4cc(OC)c5c(c4)OCO5)OCC23)cc1OC (centres undefined) | 3
O=C(NO)c1cccc(C(=O)N/N=C/c2cccc(O)c2O)c1 | 16
COC(=O)C(Cc1c[nH]c2ccccc12)NC(=O)C(NC(=O)C(C)NC(=O)/C=C/C(=O)O)C(C)c1c[nH]c2ccccc12 (centres undefined) | 1
COc1cc(/C=C/C(=O)O[C@@H]2C[C@@](O)(C(=O)O)C[C@@H](O)[C@@H]2O)ccc1O | 12
CC(=O)CCC1C2C(O)C(C(C)C)C(OC(=O)/C=C/c3ccccc3)CC12C (centres undefined) | -11
SMILES | NSD2 inh
CN(C)CCOC(=O)COc1ccc(Cl)cc1 | 4
[N-]=[N+]=Nc1cccc(C(=O)N2CCN(c3ccccc3)CC2)c1 | -4
O=c1c(O[C@@H]2OC[C@H](O)[C@H](O)[C@H]2O)c(-c2ccc(O)cc2)oc2cc(O)cc(O)c12 | 72*
C=CCOc1ccccc1/C=N/NC(=O)c1ccccn1 | 3
NC(=O)NCC#Cc1ccc2c(c1)[C@]1(C(=O)N2)[C@H](c2ccc(OCCO)cc2)N2[C@H](c3ccccc3)[C@H](c3ccccc3)OC(=O)[C@H]2[C@@H]1C(=O)N1CCCCCCC1 | 0
OCC1(CO)COC(COc2ccccc2)=N1 | -5
Cc1cc(N2CCCC2)ccc1/C=C(/C#N)c1ccc(F)cc1 | -17
O=C(CCCCC(=O)N/N=C/c1ccc(-c2ccccc2)cc1)NO | 3
CCN(CC)c1ccc(/C=N/NC(=O)c2ccc(C(=O)NO)cc2)c(O)c1 | 11
O=C(NO)c1cccc(C(=O)N/N=C/c2ccc(O)c(O)c2O)c1 | 63*
C/C(=C\Cc1c(O[C@@H]2O[C@H](CO)[C@@H](O)[C@H](O)[C@H]2O)ccc2ccc(=O)oc12)CO | 3
CCc1ccccc1N(CC(=O)N1CCC(Cc2ccccc2)CC1)S(C)(=O)=O | 4
COc1cc(-c2oc3cc(O)cc(O)c3c(=O)c2OC2OC(CO)C(O)C(O)C2O)ccc1O (centres undefined) | 38
CC(C)(C)c1ccc(-c2nnc(SCc3cccc(C(N)=O)c3)n2-c2ccc3c(c2)OCO3)cc1 | 2
CCc1cccc(-n2c(-c3ccco3)nc3c(cnn3-c3ccccc3Cl)c2=O)c1 | 0
O=C(CCCCCC(=O)Nc1ccccc1O)N/N=C/c1ccc[nH]1 | 3
CC/C(=C(/c1ccccc1)c1ccc(OCCN(C)C)cc1)c1ccccc1 | 58*
O=c1c(O[C@@H]2O[C@H](CO)[C@H](O)[C@H](O)[C@H]2O)c(-c2cc(O)c(O)c(O)c2)oc2cc(O)cc(O)c12 | 85*
